Where a name gives a salt, the structure may show the parent alone.
Key:
Details in all cases: 10 µM; exposure time 6 h
[1] = system: Danio rerio larvae (5 dpf); test: difference in excitability vs DMSO (percentage points); higher = more excitable than DMSO
Method in brief: (§1)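 In 96-well plates, 48 wild-type zebrafish larvae aged 5 dpf per compound received 100 µL egg water with library compound at 10 µM final for 6 h. Three hours into this, a 3-h programme of moving lines and 100 ms, 400Hz tones ran at 28.5 ℃ while plates were photographed every 6 s. Z-LaP Tracker scored the behaviours, and each is given as the compound mean minus the vehicle control mean in percentage points.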

[2] = system: Danio rerio larvae (5 dpf); test: difference in startle response vs DMSO (percentage points); higher = stronger startle than DMSO
Method in brief: as §1

[3] = system: Danio rerio larvae (5 dpf); test: difference in activity during first hour vs DMSO (percentage points); higher = more activity than DMSO
Method in brief: as §1

[4] = system: Danio rerio larvae (5 dpf); test: difference in habituation to acoustic stimuli vs DMSO (percentage points); higher = more habituation than DMSO
Method in brief: as §1

[5] = system: Danio rerio larvae (5 dpf); test: difference in combined optomotor response to red, green and blue moving lines vs DMSO (percentage points); higher = stronger optomotor response than DMSO
Method in brief: as §1

SMILES	difference in excitability [1]	difference in startle response [2]	difference in activity during first hour [3]	difference in habituation to acoustic stimuli [4]	difference [5]
Nc1ccc(O)c(C(=O)O)c1 [5-Aminosalicylic Acid]	2.98	0.822	3.09	1.77	-0.0944
Cc1ccc(C(=O)c2cc(O)c(O)c([N+](=O)[O-])c2)cc1 [Tolcapone]	5.24	-9.07	8.3	-6.19	-0.989
COc1cc(C(=O)NS(=O)(=O)c2ccccc2C)ccc1Cc1cn(C)c2ccc(NC(=O)OC3CCCC3)cc12 [Zafirlukast]	3.02	-0.95	17.6	4.84	-0.091
COC(=O)N(C)c1c(N)nc(-c2nn(Cc3ccccc3F)c3ncccc23)nc1N [Riociguat]	1.63	0.148	7.75	4.38	-2.92
Cc1cn(-c2cc(NC(=O)c3ccc(C)c(Nc4nccc(-c5cccnc5)n4)c3)cc(C(F)(F)F)c2)cn1 [Nilotinib]	28.8	-3.62	-6.05	-1.02	-2.49
CC1=C(C(=O)O)N2C(=O)[C@@H](NC(=O)[C@H](N)c3ccc(O)cc3)[C@H]2SC1 [Cefadroxil (hydrate)]	4.89	-1.88	6.54	-3.34	7.44
CN(Cc1cnc2nc(N)nc(N)c2n1)c1ccc(C(=O)N[C@@H](CCC(=O)O)C(=O)O)cc1 [Methotrexate (hydrate)]	9.03	7.54	-9.02	-0.271	3.11
CCN(CC)CC#CCOC(=O)C(O)(c1ccccc1)C1CCCCC1 (stereo not given) [Oxybutynin (hydrochloride)]	-4.54	8.08	-11.4	-8.53	-10.5
CCC1=C[C@@H]2CN(C1)Cc1c([nH]c3ccccc13)[C@@](C(=O)OC)(c1cc3c(cc1OC)N(C)[C@H]1[C@@](O)(C(=O)OC)[C@H](OC(C)=O)[C@]4(CC)C=CCN5CC[C@]31[C@@H]54)C2 [Vinorelbine (tartrate)]	11.6	-5.75	3.25	-2.19	-4.51
CC(C)C[C@H](NC(=O)[C@H](Cc1ccccc1)NC(=O)c1cnccn1)B(O)O [Bortezomib]	2.69	2.81	3.67	-1.33	-0.842
CCN1CCN(Cc2ccc(Nc3ncc(F)c(-c4cc(F)c5nc(C)n(C(C)C)c5c4)n3)nc2)CC1	21.9	1.59	-3.04	0.786	2.57
COc1ccc2cc(CCC(C)=O)ccc2c1 [Nabumetone]	0.732	-0.884	1.19	-1.53	0.192
CNNCc1ccc(C(=O)NC(C)C)cc1 [Procarbazine (hydrochloride)]	0.724	-0.558	6.39	-5.35	4.87
O=c1[nH]cc(F)c(=O)[nH]1 [5-Fluorouracil]	4.49	-1.7	-1.12	0.939	0.269
CN(C)CCCN1c2ccccc2CCc2ccccc21 [Imipramine (hydrochloride)]	14.5	-8.78	-16.4	-11.2	-6.91
COc1ccnc(C[S+]([O-])c2nc3cc(OC(F)F)ccc3[nH]2)c1OC (stereo not given) [Pantoprazole]	1.4	2.07	3.07	-4.45	5.14
C[C@H](N)[C@H](O)c1cccc(O)c1 [Metaraminol (tartrate)]	3.23	5.35	-15.4	-0.886	-6.91
Cl.N=C(N)NCCC[C@H](N)C(=O)O [L-Arginine (hydrochloride)]	4.03	-4.09	10.1	2.29	0.624
Nc1cccc2c1C(=O)N(C1CCC(=O)NC1=O)C2=O (stereo not given) [Pomalidomide]	0.1	2.2	0.787	2.64	1.26
CCCC1O[C@@H]2C[C@H]3[C@@H]4CCC5=CC(=O)C=C[C@]5(C)[C@H]4[C@@H](O)C[C@]3(C)[C@]2(C(=O)CO)O1 (stereo not given in full) [Budesonide]	4.9	-3.47	4.24	-2.87	12.5
CN(C)CC(c1ccc(O)cc1)C1(O)CCCCC1 (racemic) [(±)-O-Desmethyl Venlafaxine]	18.2	-5.6	-19.3	-8.93	-5.4
Cc1cccc(Nc2ccncc2S(=O)(=O)NC(=O)NC(C)C)c1 [Torasemide]	6.87	-10.7	6.15	-5.49	-5.29
O=C(NC1CCN(CCCCC2(C(=O)NCC(F)(F)F)c3ccccc3-c3ccccc32)CC1)c1ccccc1-c1ccc(C(F)(F)F)cc1 [Lomitapide]	17	-3.26	-7.94	-2.68	-5.57
CC12CC3CC(C)(C1)CC(N)(C3)C2 [Memantine (hydrochloride)]	4.15	-1.38	1.52	2.49	3.21
CS(=O)(=O)OCCCCOS(C)(=O)=O [Busulfan]	1.08	2.56	2.59	2.63	3.07

Reference: the supplement of paper PMC10515830
